Reference: PubChem BioAssay (Tox21)
Results filed as inconclusive are left out. Where a call stands in place of a potency, no number is given. Unmarked numbers belong to inactive results. Activity calls are given as the source filed them. Unless noted, calls come from the whole dose curve; as a rule, active = well fitted curve in the direction sought with a large enough effect in the repeat runs; inconclusive = weak or mixed curves; inactive = no such curve, though single readings can be large; an effect the other way counts as inactive or inconclusive.

Tests used:
[1] = target: Retinoic acid receptor RXR-alpha (Homo sapiens) (UniProt P19793); assay: qHTS assay to identify small molecule agonists of the RXR signaling pathway (AID 1159527; calls by dose curve; note: nearly all actives have a fitted effect of over 35% in size; note: potency is the fitted concentration of half-maximal effect); conditions: HEK293T RXRa-UAS-bla, beta-lactamase ratio, 16 h; series mostly up to 76.8 µM
In short: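 16 hr incubation of compound-treated RXR-alpha-UAS-bla HEK 293T cells (2% charcoal-stripped FBS, 37 C) preceded a 2 hr room-temperature LiveBLAzer FRET substrate step and blue/green fluorescence measurement.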

[2] = qHTS assay to identify small molecule agonists of the RXR signaling pathway - cell viability counter screen (AID 1159529); conditions: RXR-alpha-bla HEK293T viability, CellTiter-Glo, 16 h; series mostly up to 76.8 µM;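 note: HEK 293T cells carrying an RXR-alpha UAS beta-lactamase reporter; nearly all actives have a fitted effect of over 50% in size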
In short: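 In this parallel viability measure, GeneBLAzer RXR-alpha HEK 293T cells (2% charcoal-stripped FBS) were given a 5 hr preincubation, treated with compounds 16 hr at 37 C, and read by CellTiter-Glo luminescence.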

[3] = qHTS assay to identify small molecule antagonists of the retinoid acid receptor (RAR) signaling pathway - cell viability counter screen (AID 1159551); conditions: C3RL4 cells viability, ATP luminescence (CellTiter-Glo), 6 h; series mostly up to 92.4 µM; note: nearly all actives have a fitted effect of over 35% in size
In short: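 C3RL4 RARE-luciferase cells, 1,000/well, incubated overnight, then dosed with compound plus 1 uM retinol (final). After 6 hr at 37 C, viability read by CellTiter-Glo ATP luminescence following 30 min at room temperature.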

[4] = qHTS assay to identify small molecule antagonists of the estrogen related receptor (ERR) signaling pathway from Tox21 library - cell viability counter screen (AID 1224834); conditions: ERR reporter cells viability, CellTiter-Fluor, 17.5 h; series mostly up to 92.4 µM; note: nearly all actives have a fitted effect of over 30% in size
In short: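 ERR reporter cells, 2,000 per well, rested 6 h, then exposed to compound in DMSO for 17.5 hours at 37 C. Viability read as fluorescence after 30 min with CellTiter-Fluor.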

[5] = qHTS assay to identify small molecule agonists of the constitutive androstane receptor (CAR) signaling pathway - cell viability counter screen (AID 1224836); conditions: HepG2-CYP2B6-hCAR viability, CellTiter-Fluor, 23 h, PK11195 added to every well; series mostly up to 92.4 µM; note: nearly all actives have a fitted effect of over 45% in size
In short: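 Using CellTiter-Fluor, viability of HepG2 cells harbouring hCAR and CYP2B6-2.2kb was measured following 23 h incubation with a 15-concentration compound series plus PK11195 (0.75 uM final).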

[6] = target: Nuclear receptor subfamily 1 group I member 3 (Homo sapiens) (UniProt Q14994); assay: qHTS assay to identify small molecule antagonists of the constitutive androstane receptor (CAR) signaling pathway (AID 1224838); conditions: HepG2-CYP2B6-hCAR luciferase, CITCO-stimulated, 24 h; series mostly up to 92.4 µM; note: nearly all actives have a fitted effect of over 40% in size
In short: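 HepG2 cells stably carrying hCAR and a CYP2B6-2.2kb luciferase reporter, seeded 4 hrs before compound (15 concentrations). Stimulated with 50 nM CITCO for 24 hr at 37 C. ONE-Glo luminescence read after 30 min at room temperature.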

[7] = qHTS assay to identify small molecule antagonists of the estrogen related receptor signaling pathway with the pleiotropic PPARgamma coactivator (PGC) from Tox21 10K library - cell viability counter screen (AID 1224840; active = well fitted cell-killing curve with a large enough effect in the repeat runs, not every such curve was filed as active; note: nearly all actives have a fitted effect of over 40% in size); conditions: PGC/ERR reporter cells viability, CellTiter-Fluor, 17.5 h; series mostly up to 92.4 µM
In short: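 PGC/ERR cells (2,000/well) plated 6 h, then compound-treated for 17.5 h at 37 C. Viability measured by CellTiter-Fluor fluorescence after 30 min at 37 C, multiplexed with the pathway assay.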

[8] = qHTS assay to identify small molecule antagonists of the estrogen related receptor signaling pathway with the pleiotropic PPARgamma coactivator (PGC) from Tox21 10K library (AID 1224841; call rule not given here; note: actives are mostly falling curves and most rising ones were filed inactive; nearly all actives have a fitted effect of over 50% in size); conditions: PGC/ERR reporter cell line, ONE-Glo luciferase, 18 h; series mostly up to 92.4 µM
In short: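 PGC/ERR cell line, 2,000 cells/well, pre-incubated 6 hours at 37 C, then exposed to compounds for 18 hours at 37 C; luciferase read with One-Glo luminescence after 30 min at room temperature.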

[9] = qHTS assay to identify small molecule agonists of the estrogen related receptor signaling pathway with the pleiotropic PPARgamma coactivator (PGC) from Tox21 10K library (AID 1224842); conditions: PGC/ERR reporter cell line, luciferase ONE-Glo, 18 h; series mostly up to 92.4 µM; note: nearly all actives have a fitted effect of over 15% in size
In short: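 PGC/ERR reporter cells (NTP line) were seeded 2,000 per well, rested 6 h at 37 C/5% CO2, then pin-dosed with compounds in DMSO for 18 h at 37 C; luciferase read by One-Glo luminescence after 30 min at room temperature.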

[10] = qHTS assay to identify small molecule antagonists of the constitutive androstane receptor (CAR) signaling pathway - cell viability counter screen (AID 1224837); conditions: HepG2-CYP2B6-hCAR viability, CellTiter-Fluor, 23 h, co-treated with 50 nM CITCO; series mostly up to 92.4 µM; note: nearly all actives have a fitted effect of over 45% in size
In short: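 HepG2 cells stably carrying hCAR and CYP2B6-2.2kb reporter, stimulated with 50 nM CITCO and compounds at 15 concentrations for 23 h at 37 C. Viability measured by CellTiter-Fluor fluorescence.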

[11] = target: Luciferin 4-monooxygenase (Photinus pyralis) (UniProt P08659); assay: qHTS assay to identify small molecule inhibitors of firefly luciferase (AID 1224835); note: nearly all actives have a fitted effect of over 25% in size; conditions: purified P. pyralis luciferase, luminescence inhibition; series mostly up to 115 µM
In short: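 Quantitative HTS format; KM concentrations of both substrates. Purified P. pyralis FLuc activity quantified from luminescence images.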

[12] = target: Nuclear receptor subfamily 1 group I member 3 (Homo sapiens) (UniProt Q14994); assay: qHTS assay to identify small molecule agonists of the constitutive androstane receptor (CAR) signaling pathway (AID 1224839); conditions: HepG2 hCAR CYP2B6-luciferase, agonist mode, 24 h; series mostly up to 92.4 µM; note: nearly all actives have a fitted effect of over 15% in size
In short: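 Double-stable HepG2 cells (hCAR, CYP2B6-2.2kb) seeded 4 h before compound addition. Exposure 24 h with 0.75 uM PK11195 final. Luciferase detected by ONE-Glo.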

[13] = qHTS assay to identify small molecule antagonists of the retinoic acid receptor (RAR) signaling pathway (AID 1159552; note: nearly all actives have a fitted effect of over 50% in size; note: potency is the fitted concentration of half-maximal effect); conditions: C3RL4 RARE luciferase reporter, retinol-stimulated, 6 h; series mostly up to 92.4 µM
In short: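 C3RL4 RARE-luc cells, overnight plating; retinol 1 uM final added right after compound; 6 hr 37 C; luciferase read at 30 min RT.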

[14] = qHTS assay to identify small molecule agonists of the retinoic acid receptor (RAR) signaling pathway (AID 1159553); conditions: C3RL4 RARE luciferase reporter, agonist, 6 h; series mostly up to 73.3 µM
In short: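 C3RL4 RARE-luciferase cells were seeded at 1,000/well and grown overnight at 37 C, then exposed to compounds for 6 hr at 37 C, 5% CO2. Luciferase reagent was added and luminescence was read after 30 min at room temperature.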

[15] = qHTS assay to identify small molecule antagonists of the estrogen related receptor (ERR) signaling pathway - cell viability counter screen (AID 1224818); conditions: ERR reporter cell line viability counter screen; series mostly up to 46.1 µM
In short: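 ERR cells, 2,000 per well, compound added after 6 h and incubated 17.5 h at 37 C. Viability read by CellTiter-Fluor fluorescence after a further 30 min at 37 C.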

[16] = qHTS assay to identify small molecule antagonists of the estrogen related receptor signaling pathway with the pleiotropic PPARgamma coactivator (PGC) cell viability counter screen (AID 1224822); conditions: ERR/PGC reporter cell line viability counter screen; series mostly up to 46.1 µM
In short: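 PGC/ERR cells rested 6 h, then compound-treated 17.5 h at 37 C. CellTiter-Fluor added for 30 min at 37 C, viability measured by fluorescence intensity.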

Retinoic acid receptor RXR-alpha (Homo sapiens), sequence (P19793 whole entry, looked up): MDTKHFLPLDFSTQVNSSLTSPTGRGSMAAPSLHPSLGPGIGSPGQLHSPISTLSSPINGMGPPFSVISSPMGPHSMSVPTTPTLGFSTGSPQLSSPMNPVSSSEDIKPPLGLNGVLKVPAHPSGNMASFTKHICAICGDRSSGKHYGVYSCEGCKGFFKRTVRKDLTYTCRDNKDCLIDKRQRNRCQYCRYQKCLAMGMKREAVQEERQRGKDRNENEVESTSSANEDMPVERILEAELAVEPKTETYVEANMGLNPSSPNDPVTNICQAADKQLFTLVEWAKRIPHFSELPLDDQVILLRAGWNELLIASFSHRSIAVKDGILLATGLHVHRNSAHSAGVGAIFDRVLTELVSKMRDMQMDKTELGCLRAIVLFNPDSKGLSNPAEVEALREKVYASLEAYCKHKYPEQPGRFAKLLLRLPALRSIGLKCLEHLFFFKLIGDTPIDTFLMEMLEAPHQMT
Luciferin 4-monooxygenase (Photinus pyralis), sequence (P08659 whole entry, looked up): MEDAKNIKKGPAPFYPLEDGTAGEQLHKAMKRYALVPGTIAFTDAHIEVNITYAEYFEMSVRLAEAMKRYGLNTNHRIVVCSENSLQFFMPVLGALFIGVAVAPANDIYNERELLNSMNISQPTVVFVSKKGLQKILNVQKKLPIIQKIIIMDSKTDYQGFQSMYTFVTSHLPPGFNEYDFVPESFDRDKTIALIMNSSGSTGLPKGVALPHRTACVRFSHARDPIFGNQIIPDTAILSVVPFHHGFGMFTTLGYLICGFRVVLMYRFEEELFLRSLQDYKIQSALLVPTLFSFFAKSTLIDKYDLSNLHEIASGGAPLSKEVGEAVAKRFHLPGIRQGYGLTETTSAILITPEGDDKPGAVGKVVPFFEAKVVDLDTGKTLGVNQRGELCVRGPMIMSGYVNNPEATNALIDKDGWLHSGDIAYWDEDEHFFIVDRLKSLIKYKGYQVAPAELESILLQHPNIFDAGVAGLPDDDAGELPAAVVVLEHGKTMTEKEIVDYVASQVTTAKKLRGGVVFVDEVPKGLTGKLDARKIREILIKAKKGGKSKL
Nuclear receptor subfamily 1 group I member 3 (Homo sapiens), sequence (Q14994 whole entry, looked up): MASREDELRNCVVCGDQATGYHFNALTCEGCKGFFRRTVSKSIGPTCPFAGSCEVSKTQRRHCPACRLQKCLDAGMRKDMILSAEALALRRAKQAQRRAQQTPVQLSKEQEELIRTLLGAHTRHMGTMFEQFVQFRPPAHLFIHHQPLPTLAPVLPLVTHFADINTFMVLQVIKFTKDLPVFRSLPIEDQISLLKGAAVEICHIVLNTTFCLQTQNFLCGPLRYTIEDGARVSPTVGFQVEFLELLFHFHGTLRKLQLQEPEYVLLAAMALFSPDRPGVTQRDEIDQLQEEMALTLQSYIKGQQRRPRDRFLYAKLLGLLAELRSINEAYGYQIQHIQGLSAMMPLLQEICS

| SMILES | Potency [1] | Potency [2] | outcome [3] | Potency [4] | outcome [5] | Potency [6] | outcome [7] | Potency [8] | Potency [9] | outcome [10] | Potency [11] | Potency [12] | Potency [13] | Potency [14] | outcome [15] | outcome [16] |
| --- | --- | --- | --- | --- | --- | --- | --- | --- | --- | --- | --- | --- | --- | --- | --- | --- |
| C=CC(=O)N1CCOCC1 | inactive | inactive | inactive | inactive | inactive | inactive | inactive | inactive | inactive | – | – | – | – | – | – | – |
| CCCOCC(C)OCC(C)O (stereo not drawn) | inactive | inactive | inactive | inactive | inactive | – | inactive | inactive | inactive | inactive | – | – | – | – | – | – |
| OC/C=C/c1ccccc1 | inactive | inactive | inactive | – | inactive | – | inactive | – | – | inactive | inactive | – | – | – | – | – |
| CC(O)CN(CCCN(C)C)CCCN(C)C (stereo not drawn) | inactive | inactive | inactive | – | inactive | inactive | inactive | – | – | inactive | inactive | inactive | – | – | – | – |
| C=CCSCC1Nc2cc(Cl)c(S(N)(=O)=O)cc2S(=O)(=O)N1 (stereo not drawn) | inactive | inactive | inactive | – | inactive | – | inactive | – | – | inactive | – | inactive | – | – | – | – |
| O=C(O)C1CCC1 | inactive | inactive | inactive | – | inactive | – | inactive | – | – | inactive | inactive | – | – | – | – | – |
| COC(=O)CCCCCCCCC(=O)OC | inactive | inactive | inactive | inactive | inactive | – | inactive | inactive | inactive | inactive | – | – | – | – | – | – |
| CN(C)CCOC(c1ccc(Cl)cc1)c1ccccn1 (stereo not drawn) | inactive | inactive | inactive | – | inactive | – | inactive | – | – | – | inactive | – | – | – | – | – |
| O=c1[nH]c(=O)n([C@H]2O[C@H](CO)[C@@H](O)[C@@H]2O)cc1/C=C\Br | inactive | inactive | inactive | inactive | inactive | – | inactive | – | – | – | – | inactive | – | – | – | – |
| NC(=O)c1ncn([C@@H]2O[C@H](CO)[C@@H](O)[C@H]2O)c1N | inactive | inactive | – | inactive | – | inactive | inactive | – | – | inactive | inactive | inactive | inactive | inactive | – | – |
| C=C(C)[C@H]1CC=C(C)CC1 | inactive | inactive | – | inactive | inactive | inactive | inactive | – | – | – | – | inactive | – | – | – | – |
| O=C(O)c1cccc(C(=O)O)n1 | – | inactive | inactive | inactive | inactive | inactive | inactive | inactive | inactive | inactive | inactive | inactive | inactive | inactive | – | – |
| CC(C)c1cccc(C(C)C)c1N | inactive | – | inactive | inactive | inactive | – | inactive | inactive | inactive | inactive | inactive | inactive | inactive | inactive | – | – |
| O=C(O)Cc1cc(I)c(Oc2cc(I)c(O)c(I)c2)c(I)c1 | 15.2 µM (active) | – | inactive | inactive | inactive | inactive | inactive | – | – | inactive | – | inactive | 42.4 µM (active) | inactive | – | – |
| CC(=O)NC(Cc1ccccc1)C(=O)O (stereo not drawn) | – | inactive | inactive | inactive | inactive | inactive | inactive | – | – | inactive | inactive | inactive | inactive | inactive | – | – |
| NC1CCN(c2cccc(Cl)n2)CC1 | inactive | – | inactive | – | inactive | inactive | inactive | – | – | inactive | inactive | – | inactive | inactive | – | – |
| CCCOc1ccccc1-c1nc2n[nH]nc2c(=O)[nH]1 | – | inactive | inactive | inactive | inactive | – | inactive | – | – | inactive | – | inactive | inactive | inactive | inactive | inactive |
| COC(=O)c1ccc(C(=O)OC)c(C(=O)OC)c1 | inactive | – | inactive | – | inactive | – | inactive | inactive | inactive | inactive | – | inactive | inactive | inactive | – | – |
